# Test results reported in PubChem BioAssay.
# Inconclusive results are not listed. Activity calls are given as the source filed them. Cut-off read from the data, not from the text of the source, unless noted: active = inhibition above about 80%; inactive = the rest.
# What was measured:
# [1] = inhibitors of Cryptococcus chitosan production, flow cytometry, Cibacron Brilliant Red staining (AID 1347148; call rule not given here;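 note: compound exposure lasted three days at 37 degrees C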); conditions: Cryptococcus neoformans chitosan, stronger effect = lower value; at 10 µM unless noted
# [2] = protection against mutant huntingtin cytotoxicity, PC12 cells, LDH release (AID 1610); conditions: PC12 mutant huntingtin toxicity, final LDH at 4 uM, stronger effect = lower value
# [3] = molecular target: ATP-dependent translocase ABCB1 (Homo sapiens) (UniProt P08183); assay: MDR1 (ABCB1) efflux transporter inhibition, cell-based (AID 377; in the data active = fluorescence slope change above about 50%); conditions: MDR1-expressing cells, fluorescent substrate accumulation slope; stronger effect = higher value; concentration not given here
# Chain of ATP-dependent translocase ABCB1 (Homo sapiens) (P08183 whole entry, looked up): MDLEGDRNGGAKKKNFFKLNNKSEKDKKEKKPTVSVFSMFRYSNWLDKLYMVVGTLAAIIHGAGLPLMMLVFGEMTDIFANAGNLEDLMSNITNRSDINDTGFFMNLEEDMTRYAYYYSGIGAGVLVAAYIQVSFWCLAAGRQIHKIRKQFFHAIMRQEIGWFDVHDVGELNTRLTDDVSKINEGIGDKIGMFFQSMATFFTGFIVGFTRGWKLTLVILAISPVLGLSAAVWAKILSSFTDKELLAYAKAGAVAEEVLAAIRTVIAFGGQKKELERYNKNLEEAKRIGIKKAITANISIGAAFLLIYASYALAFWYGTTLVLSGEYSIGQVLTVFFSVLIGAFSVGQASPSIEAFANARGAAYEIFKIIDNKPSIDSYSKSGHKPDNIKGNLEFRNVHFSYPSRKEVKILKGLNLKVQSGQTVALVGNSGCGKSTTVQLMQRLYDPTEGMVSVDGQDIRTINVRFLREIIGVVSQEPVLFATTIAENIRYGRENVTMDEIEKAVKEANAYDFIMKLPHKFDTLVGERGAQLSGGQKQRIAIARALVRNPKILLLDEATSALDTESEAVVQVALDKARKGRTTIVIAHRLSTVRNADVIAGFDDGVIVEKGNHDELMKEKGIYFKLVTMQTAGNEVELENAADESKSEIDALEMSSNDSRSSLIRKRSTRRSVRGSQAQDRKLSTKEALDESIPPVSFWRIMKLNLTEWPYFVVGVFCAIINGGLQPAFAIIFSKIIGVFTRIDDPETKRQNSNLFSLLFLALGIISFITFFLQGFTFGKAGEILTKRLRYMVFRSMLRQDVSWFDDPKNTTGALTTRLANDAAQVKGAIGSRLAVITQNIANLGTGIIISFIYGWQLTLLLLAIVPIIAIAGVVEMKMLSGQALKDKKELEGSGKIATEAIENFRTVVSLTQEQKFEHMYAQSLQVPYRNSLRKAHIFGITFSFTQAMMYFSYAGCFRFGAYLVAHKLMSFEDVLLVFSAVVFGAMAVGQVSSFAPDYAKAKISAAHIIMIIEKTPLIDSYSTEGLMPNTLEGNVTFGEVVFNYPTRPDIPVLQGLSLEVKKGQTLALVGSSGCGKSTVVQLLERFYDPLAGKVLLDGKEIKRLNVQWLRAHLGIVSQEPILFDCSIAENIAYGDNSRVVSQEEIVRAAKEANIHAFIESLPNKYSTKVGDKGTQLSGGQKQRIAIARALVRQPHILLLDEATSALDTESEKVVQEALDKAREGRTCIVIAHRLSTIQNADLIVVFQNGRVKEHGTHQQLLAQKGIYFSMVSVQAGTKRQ
# [4] = LFS_MB_P medulloblastoma growth inhibition, cell-based, chromothripsis tumors, cisplatin or BGB combos (AID 1671449); conditions: LFS_MB_P medulloblastoma cells;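 note: cells exposed for 96 hours; 0% = vehicle DMSO and 100% = killing by high DMSO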
# [5] = HDN33 neuroblastoma growth inhibition, cell-based, chromothripsis tumors, cisplatin or BGB combos (AID 1671450); conditions: HDN33 neuroblastoma cells, stronger effect = higher value;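 note: cells exposed to compound for four days; 0% = vehicle DMSO and 100% = cell killing by high DMSO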
# [6] = ICB984 medulloblastoma cell growth inhibition, synergistic combos for chromothripsis tumors, cisplatin or BGB combos (AID 1671451; call rule not given here;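 note: cells exposed for 96 hours before readout; 0% = vehicle DMSO and 100% = killing by high DMSO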); conditions: ICB984 medulloblastoma cells, drug combinations, stronger effect = higher value
# [7] = LFS_MB_1R medulloblastoma cell growth inhibition, synergistic combos for chromothripsis tumors, cisplatin or BGB combos (AID 1671452); conditions: LFS_MB_1R medulloblastoma cells, stronger effect = higher value;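 note: cells exposed for 96 hours before readout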
# [8] = HTB85 osteosarcoma cell growth inhibition, synergistic combos for chromothripsis tumors, BGB or cisplatin IC20 combos (AID 1671453); conditions: HTB85 osteosarcoma cells, drug combinations, stronger effect = higher value;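 note: cells exposed for 96 hours before readout; 0% = vehicle DMSO and 100% = high DMSO killing control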
# [9] = CRL2098 osteosarcoma cell growth inhibition, synergistic combos for chromothripsis tumors, BGB or cisplatin IC20 combos (AID 1671454); conditions: CRL2098 osteosarcoma cells, drug combinations, stronger effect = higher value;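 note: cells exposed for 96 h before readout; 0% = vehicle DMSO and 100% = killing by high DMSO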
# [10] = HD-MB03 medulloblastoma cell growth inhibition, synergistic combos for chromothripsis tumors, BGB or cisplatin IC20 combos (AID 1671455; in the data active = inhibition above about 83%;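 note: 0% = vehicle DMSO and 100% = high DMSO as cytotoxic control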); conditions: HD-MB03 medulloblastoma cells, stronger effect = higher value
# [11] = UWB1.289 ovarian carcinoma cell growth inhibition, synergistic combos for chromothripsis tumors, BGB or cisplatin combos (AID 1671456); conditions: UWB1.289 ovarian carcinoma cells, stronger effect = higher value;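 note: cells exposed to compound for four days; 0% = vehicle DMSO and 100% = killing by high DMSO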
# [12] = LFS_MB_2R medulloblastoma cell growth inhibition, synergistic combos for chromothripsis tumors, cisplatin combos (AID 1671457); conditions: LFS_MB_2R medulloblastoma cells, stronger effect = higher value;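 note: cells exposed to compound for four days before readout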
# [13] = MDA-MB-436 breast carcinoma cell growth inhibition, synergistic combos for chromothripsis tumors, BGB or cisplatin combos (AID 1671458; call rule not given here;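 note: cells exposed for 96 hours; 0% = vehicle DMSO and 100% = killing by high DMSO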); conditions: MDA-MB-436 breast carcinoma growth inhibition, drug combinations, stronger effect = higher value
# [14] = UWB1.289_BRCA1 ovarian cancer growth, cell-based, BGB or cisplatin combinations (AID 1671459); conditions: UWB1.289 BRCA1 ovarian carcinoma, drug combinations, stronger effect = higher value
# [15] = human astrocyte viability loss, single and combined drugs, cytotoxicity control for chromothriptic childhood tumor combination screen, cell-based, BGB or cisplatin IC20 combos (AID 1671460); conditions: Human astrocytes, drug combinations, stronger effect = higher value;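 note: cells exposed to compounds for 96 hours before viability readout; 0% = vehicle and 100% = killing control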
# [16] = growth inhibition of BT084 medulloblastoma cells, cell-based, ICGC_MB145, cisplatin and BGB IC40 combos (AID 1671461); conditions: drug combinations, stronger effect = higher value;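 note: cells exposed to drugs for 96 hours; 0% = vehicle DMSO and 100% = high DMSO full killing control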
# [17] = growth inhibition of RCMB18 medulloblastoma cells, cell-based, cisplatin and BGB IC40 combos (AID 1671462); conditions: stronger effect = higher value;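 note: cells exposed to compound for four days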
# [18] = growth inhibition of CRL1545 osteosarcoma cells, cell-based, cisplatin and BGB IC20 combos (AID 1671464); conditions: stronger effect = higher value;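 note: cells exposed to compound for 96 hours before readout; 0% = vehicle DMSO and 100% = high DMSO killing control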
# [19] = protection of motor neurons from glutamate death, cell-based, TUNEL DNA degradation staining, MNGlu (AID 1594; call rule not given here); conditions: glutamate-induced death, at 1 µM, stronger effect = higher value
# [20] = measured here: combination with BGB IC40, at 0.05 µM
# [21] = measured here: with BGB IC20 combination, at 0.5 µM
# [22] = measured here: with cisplatin IC20 combination, at 0.5 µM
# [23] = measured here: combination with cisplatin, at 0.5 µM
# [24] = measured here: combination with cisplatin, at 5 µM
smiles,measurement,setting,value
C[C@@H]1CC2C3CCC4=CC(=O)C=C[C@]4(C)[C@@]3(F)[C@@H](O)C[C@]2(C)[C@@]1(O)C(=O)CO (stereo partly drawn),fold fluorescence,[1],10.5 [at 127.4 µM] (inactive)
CO[C@@]12[C@@H]3NC3CN1C1=C(C(=O)C(N)=C(C)C1=O)[C@@H]2COC(N)=O (stereo partly drawn),normalised LDH release,[2],0.873
same,fold fluorescence,[1],4.49 [at 149.6 µM] (inactive)
COC1CC2CCC(C)C(O)(O2)C(=O)C(=O)N2CCCCC2C(=O)OC(C(C)CC2CCC(O)C(OC)C2)CC(=O)C(C)/C=C(\C)C(O)C(OC)C(=O)C(C)CC(C)/C=C/C=C/C=C/1C (stereo not drawn),fold fluorescence,[1],6.13 [at 54.7 µM] (inactive)
CCC(NC(C)C)C(O)c1ccc(O)c(O)c1 (stereo not drawn),fluorescence slope change,[3],50.8% (active)
CCCCC[C@H](CC(=O)NO)C(=O)N[C@H](C(=O)N1CCC[C@H]1CO)C(C)C,normalised LDH release,[2],1.19
COc1cccc2c1C(=O)c1c(O)c3c(c(O)c1C2=O)C[C@@](O)(C(=O)CO)C[C@@H]3OC1C[C@H](N)[C@H](O)[C@H](C)O1 (stereo partly drawn),fold fluorescence,[1],5.77 [at 92 µM] (inactive)
c1ccc(C2CN3CCSC3=N2)cc1 (stereo not drawn),fluorescence slope change,[3],29.7% (inactive)
O=C(O)c1ccccc1Nc1ccccc1,fold fluorescence,[1],3.75 [at 234.5 µM] (inactive)
O=C(Nc1ccccc1)c1ccccc1O,inhibition,"[4]; at 0.5 µM, stronger effect = higher value",-6.1% (inactive)
same,inhibition,"[4]; measured here: combination with BGB IC20, at 0.005 µM",6.63%
same,inhibition,"[4]; measured here: combination with BGB IC40, at 0.005 µM",36%
same,inhibition,[4]; [20],-10.8%
same,inhibition,"[4]; measured here: combination with cisplatin, at 0.5 µM, stronger effect = higher value",-0.1%
same,inhibition,"[4]; measured here: combination with cisplatin, at 5 µM, stronger effect = higher value",3.47%
same,inhibition,"[5]; BGB combo, at 5 µM",22.1%
same,inhibition,[5]; at 0.5 µM,6.53% (inactive)
same,inhibition,"[5]; cisplatin combo, at 5 µM",16.8%
same,inhibition,[5]; [21],4%
same,inhibition,[5]; [22],11.1%
same,inhibition,"[5]; single agent, at 5 µM",27.8%
same,inhibition,"[6]; BGB IC20 combo, at 0.005 µM",-13.9%
same,inhibition,"[6]; BGB IC40 combo, at 0.005 µM",-1.37%
same,inhibition,"[6]; BGB IC40 combo, at 0.05 µM",0.369%
same,inhibition,[6]; at 0.5 µM,-10.1% (inactive)
same,inhibition,"[6]; cisplatin combo, at 0.05 µM",0.369%
same,inhibition,"[6]; cisplatin combo, at 0.5 µM",-23.4%
same,inhibition,"[6]; cisplatin combo, at 5 µM",-15.5%
same,inhibition,"[6]; measured here: 5 uM single agent, at 5 µM",19.2%
same,inhibition,[7]; at 0.5 µM,-12.4% (inactive)
same,inhibition,[7]; [20],-23.1%
same,inhibition,[7]; [23],-15.5%
same,inhibition,[7]; [24],13.9%
same,inhibition,[8]; at 0.5 µM,1.9% (inactive)
same,inhibition,"[8]; measured here: with BGB IC20, at 0.5 µM",-7.23%
same,inhibition,"[8]; measured here: with BGB IC20, at 5 µM",16.9%
same,inhibition,"[8]; measured here: with cisplatin IC20, at 0.5 µM",3.88%
same,inhibition,"[8]; measured here: with cisplatin IC20, at 5 µM",16.9%
same,inhibition,"[8]; single agent, at 5 µM",20.7%
same,inhibition,[9]; at 0.5 µM,-8.88% (inactive)
same,inhibition,"[9]; measured here: combination with BGB at IC20, at 0.5 µM",-7.52%
same,inhibition,"[9]; measured here: combination with cisplatin at IC20, at 0.5 µM",4.38%
same,inhibition,[10]; at 0.5 µM,-0.28% (inactive)
same,inhibition,"[10]; measured here: combo with BGB at IC20, at 0.5 µM",1.59%
same,inhibition,"[10]; measured here: combo with cisplatin at IC20, at 0.5 µM",-2.6%
same,inhibition,[11]; at 0.5 µM,10.7% (inactive)
same,inhibition,"[11]; measured here: inhibition with BGB combination, at 0.05 µM",0.707%
same,inhibition,"[11]; measured here: inhibition with cisplatin combination, at 0.05 µM",-5.75%
same,inhibition,[12]; at 0.5 µM,6.25% (inactive)
same,inhibition,[12]; [23],7.79%
same,inhibition,[12]; [24],26.7%
same,inhibition,[13]; at 0.5 µM,-7.25% (inactive)
same,inhibition,"[13]; measured here: BGB combination, at 0.5 µM",-6.93%
same,inhibition,"[13]; measured here: BGB combination, at 5 µM",9.41%
same,inhibition,"[13]; measured here: cisplatin combination, at 0.5 µM",-18%
same,inhibition,"[13]; measured here: cisplatin combination, at 5 µM",28.1%
same,inhibition,"[14]; BGB combination, concentration series, at 5 µM",20.8%
same,inhibition,[14]; at 0.5 µM,4.85% (inactive)
same,inhibition,"[14]; cisplatin combination, concentration series, at 5 µM",20.1%
same,inhibition,[15]; at 0.5 µM,6.87% (inactive)
same,inhibition,"[15]; measured here: combo with BGB IC20, at 0.5 µM",7.24%
same,inhibition,"[15]; measured here: combo with cisplatin IC20, at 0.5 µM",10.9%
same,inhibition,[16]; at 0.5 µM,1.08% (inactive)
same,inhibition,"[16]; cisplatin combination, at 0.5 µM",7.73%
same,inhibition,"[16]; cisplatin combination, at 5 µM",-4.41%
same,inhibition,"[16]; measured here: BGB IC40 combination 0.05 uM, at 0.05 µM",23%
same,inhibition,"[16]; single agent, at 5 µM",16.7%
same,inhibition,[17]; at 0.5 µM,11.8% (inactive)
same,inhibition,"[17]; cisplatin combo, at 5 µM",41.7%
same,inhibition,"[17]; measured here: BGB IC40 combination, at 0.05 µM",-1.52%
same,inhibition,[17]; [23],26.1%
same,inhibition,"[17]; single agent, at 5 µM",5.55%
same,inhibition,[18]; at 0.5 µM,-2.83% (inactive)
same,inhibition,[18]; [21],17.8%
same,inhibition,[18]; [22],-13.1%
same,inhibition,"[18]; single agent, at 0.05 µM",12.8%
same,inhibition,"[18]; single agent, at 5 µM",42.5%
CCC[C@@H]1C[C@@H](C(=O)N[C@@H](C2O[C@H](SC)[C@H](O)[C@@H](O)[C@H]2O)[C@H](C)Cl)N(C)C1 (stereo partly drawn),fluorescence slope change,[3],138% (active)
O=C(O)Cc1cc(I)c(Oc2ccc(O)c(I)c2)c(I)c1,fluorescence slope change,[3],75.2% (active)
COc1ccc(C[C@H](N)C(=O)N[C@@H]2[C@@H](CO)OC(n3cnc4c(N(C)C)ncnc43)[C@@H]2O)cc1 (stereo partly drawn),normalised LDH release,[2],1
CN[C@@H]1[C@H](OC2[C@H](O[C@H]3[C@H](O)[C@@H](O)[C@H](N=C(N)N)[C@@H](O)[C@@H]3N=C(N)N)O[C@@H](C)[C@]2(O)C=O)O[C@@H](CO)[C@H](O)[C@H]1O (stereo partly drawn),normalised LDH release,[2],0.965
CC1(C)O[C@@H]2CC3C4C[C@H](F)C5=CC(=O)C=CC5(C)C4C(O)CC3(C)[C@]2(C(=O)CO)O1 (stereo partly drawn),normalised LDH release,[2],0.689
CC(C)[C@@H]1CC[C@@H](C)C[C@H]1O,protection,[19],54% (active)
